NIH3T3 tox = Cytotoxic Profiling in NIH 3T3 Cell Line of Diverse Libraries Using Quantitative High-Throughput Screening; 94,000 compounds, 4.3% hits; Potency, µM (top dose mostly 96.7 µM), hits mostly inhibitors; NIH 3T3 viability, CellTiter-Glo ATP luminescence, 48-72 h; note: nearly all actives have a fitted effect of over 55% in size
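Cytotoxicity is measured as loss of cellular ATP: NIH 3T3 cells (400/well) are exposed to compound for 48 or 72 hr at 37 °C, then CellTiter-Glo luminescence is imaged after 10 min at room temperature.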
Luciferase inh = Firefly luciferase inhibition profiling of diverse chemical library using quantitative high-throughput screening; Potency, µM (titrated, usually from 115 µM), usual class: inhibitors; purified P. pyralis luciferase, luminescence, biochemical; Luciferin 4-monooxygenase (Photinus pyralis), P08659; 76,000 compounds, 2.5% hits; note: nearly all actives have a fitted effect of over 65% in size
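Purified P. pyralis luciferase (10nM final) in 50mM Tris acetate pH 7.5, 10mM Mg acetate, 0.01% Tween-20, 0.05% BSA with 10uM D-luciferin and 10uM ATP. Compounds titrated qHTS. Luminescence imaged on CCD.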
hNpr1 antagonist = Natriuretic polypeptide receptor (hNpr1) antagonism - Primary qHTS; HEK293 hNpr1 GloSensor cGMP, ANP-stimulated luminescence; Potency, µM (top dose mostly 46.3 µM), most hits filed as inhibitors; 76,000 compounds, 1.6% hits; Atrial natriuretic peptide receptor 1 (Homo sapiens), P16066; calls by dose curve; note: nearly all actives have a fitted effect of over 60% in size
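Compound pre-incubated 30 min at room temperature on GloSensor-loaded HEK293 cells stably carrying hNpr1 and the pGS-40F cGMP biosensor. Stimulation uses hNppA at 0.1 nM final; luminescence is taken at baseline and 20 min post-agonist.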
HEK cytotox = Cytotoxic Profiling in HEK 293 Cell Line of Diverse Libraries Using Quantitative High-Throughput Screening | HEK 293 viability, ATP luminescence (CellTiter-Glo), 48-72 h | Potency, µM (top dose mostly 115 µM), actives largely listed as inhibitors | 94,000 compounds, 6.6% hits; note: nearly all actives have a fitted effect of over 60% in size
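Cytotoxicity was scored by loss of ATP-coupled luminescence (CellTiter-Glo) in HEK 293 cells. Compound treatment ran 48 or 72 hr at 37 degree Celsius, 5% CO2, 95% humidity.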
NPR1 antag cnf = Natriuretic polypeptide receptor (hNpr1) antagonism - Confirmation; shares compounds with hNpr1 antagonist; HEK293 hNpr1 cGMP GloSensor luminescence, ANP-stimulated; Potency, µM (series often up to 57.6 µM), usual class: inhibitors; 1,400 compounds, 76% hits; AID 1347044, 2019; calls by dose curve; note: nearly all actives have a fitted effect of over 70% in size
NPR2 antag = Natriuretic polypeptide receptor (hNpr2) antagonism - Subtype selectivity assay; shares compounds with hNpr1 antagonist; 1,400 compounds, 67% hits; Potency, µM (series often up to 57.6 µM), most hits filed as inhibitors; HEK293 hNpr2 GloSensor cGMP luminescence, CNP-stimulated; calls by dose curve; note: nearly all actives have a fitted effect of over 70% in size
Target sequence (P20594 whole entry, looked up): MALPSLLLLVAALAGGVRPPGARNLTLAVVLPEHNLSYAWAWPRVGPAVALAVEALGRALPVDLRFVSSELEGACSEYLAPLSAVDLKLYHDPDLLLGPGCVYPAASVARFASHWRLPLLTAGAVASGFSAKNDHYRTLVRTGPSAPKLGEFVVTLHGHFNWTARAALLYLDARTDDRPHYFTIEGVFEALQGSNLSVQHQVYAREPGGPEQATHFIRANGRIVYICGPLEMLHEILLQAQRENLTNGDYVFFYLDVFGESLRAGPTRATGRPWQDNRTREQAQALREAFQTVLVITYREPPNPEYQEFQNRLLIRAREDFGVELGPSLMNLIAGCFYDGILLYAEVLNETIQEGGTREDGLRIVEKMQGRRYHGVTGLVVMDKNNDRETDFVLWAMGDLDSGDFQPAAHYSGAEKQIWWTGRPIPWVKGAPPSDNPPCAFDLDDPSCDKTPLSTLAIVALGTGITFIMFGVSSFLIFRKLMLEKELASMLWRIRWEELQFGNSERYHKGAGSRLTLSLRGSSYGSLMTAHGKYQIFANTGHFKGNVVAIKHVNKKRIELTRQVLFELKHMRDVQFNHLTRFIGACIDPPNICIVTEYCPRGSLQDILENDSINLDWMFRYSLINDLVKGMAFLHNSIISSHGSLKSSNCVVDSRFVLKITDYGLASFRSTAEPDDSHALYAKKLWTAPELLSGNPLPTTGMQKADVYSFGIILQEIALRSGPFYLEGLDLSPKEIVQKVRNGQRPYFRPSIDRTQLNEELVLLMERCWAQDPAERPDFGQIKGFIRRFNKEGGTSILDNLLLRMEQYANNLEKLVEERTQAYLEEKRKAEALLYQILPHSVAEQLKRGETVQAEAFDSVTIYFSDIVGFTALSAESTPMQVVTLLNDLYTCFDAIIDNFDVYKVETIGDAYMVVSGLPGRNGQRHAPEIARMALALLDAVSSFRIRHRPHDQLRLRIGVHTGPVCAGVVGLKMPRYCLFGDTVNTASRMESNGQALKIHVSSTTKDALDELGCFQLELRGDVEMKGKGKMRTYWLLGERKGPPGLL
FLuc inh counter = Natriuretic polypeptide receptor (hNpr1) antagonism - Confirmation firefly luciferase (FLuc) inhibition counterscreen. 1,400 compounds, 0.7% hits. purified FLuc enzyme, luminescence, Km substrate. AID 1347047, 2019. Potency, µM (doses to about 57.6 µM), actives largely listed as inhibitors. shares compounds with hNpr1 antagonist
GloSensor cGMP = Natriuretic polypeptide receptor (hNpr1) antagonism - Counterscreen GloSensor control cell line | HEK293 GloSensor cGMP, SNP-stimulated, luminescence | shares compounds with hNpr1 antagonist | Potency, µM (titrated, usually from 57.6 µM), most hits filed as inhibitors | 1,400 compounds, 69% hits; calls by dose curve; note: nearly all actives have a fitted effect of over 70% in size
Numbers stand for hits. Hits are enriched below; roughly 11% of the tested compounds scored in any of these assays. Unless noted, calls come from the whole dose curve; as a rule, active = well fitted curve in the direction sought with a large enough effect; inconclusive = small, poorly fitted or top-dose-only effect, or another doubt; inactive = no such curve, though single readings can be large; an effect the other way counts as inactive or inconclusive.

For Cc1ccc(S(=O)(=O)NC[C@H]2O[C@H](Cc3cc(-c4cccc(O)c4)on3)CC[C@@H]2O)cc1 the results were NIH3T3 tox inconclusive, Luciferase inh inactive, hNpr1 antagonist inconclusive, HEK cytotox inconclusive, NPR1 antag cnf inconclusive, NPR2 antag inconclusive, FLuc inh counter inconclusive and GloSensor cGMP inconclusive.
For CC(C)Cc1cn(CC2CCCN(C(=O)NC3CCCCCC3)C2)nn1 (stereo not drawn) the results were NIH3T3 tox inconclusive, Luciferase inh inactive, hNpr1 antagonist 10µM, HEK cytotox inconclusive, NPR1 antag cnf 17µM, NPR2 antag 17µM, FLuc inh counter inactive and GloSensor cGMP 12µM.
Cc1ccc(C(=O)NC(C(=O)N2CCCCC2)C2CCN(C(=O)C3CCCC3)CC2)cc1 (stereo not drawn) was read as NIH3T3 tox inactive, Luciferase inh inactive, hNpr1 antagonist inactive and HEK cytotox inactive.
COc1ccc(-c2noc(CC3CCN(C(=O)Cc4cccc(C)c4)CC3)n2)cc1 was read as NIH3T3 tox inconclusive, Luciferase inh inactive, hNpr1 antagonist 13µM, HEK cytotox 40µM, NPR1 antag cnf 22µM, NPR2 antag 19µM, FLuc inh counter inactive and GloSensor cGMP 17µM.
CC(C)c1ccc(CN2CCc3ncc(C(=O)NCc4ccccc4)n3CC2)cc1 was read as NIH3T3 tox inconclusive, Luciferase inh inactive, hNpr1 antagonist 28µM, HEK cytotox 28µM, NPR1 antag cnf 25µM, NPR2 antag 31µM, FLuc inh counter inactive and GloSensor cGMP 22µM.
For COc1ccc(-c2noc(CC3CCN(C(=O)c4cc(F)ccc4F)CC3)n2)cc1 the results were NIH3T3 tox inconclusive, Luciferase inh inactive, hNpr1 antagonist 7.1µM, HEK cytotox inconclusive, NPR1 antag cnf 6.9µM, NPR2 antag 6.9µM, FLuc inh counter inactive and GloSensor cGMP 4.3µM.
For Cc1noc2c(N(C)C)cc(-c3cccnc3)nc12 the results were NIH3T3 tox inconclusive, Luciferase inh inactive, hNpr1 antagonist inactive and HEK cytotox inactive.
Screening CN(C)C(=O)C1CCN(c2nccc(Nc3ccccc3F)n2)CC1 returned NIH3T3 tox inconclusive and HEK cytotox inactive.
Cc1nn2c(c1-c1ccccc1Oc1ccccc1)N(C(=O)Cc1ccc3c(c1)OCO3)CCC2 was read as NIH3T3 tox inconclusive, Luciferase inh inactive, hNpr1 antagonist 7.94µM, HEK cytotox inconclusive, NPR1 antag cnf 10.9µM, NPR2 antag 5.44µM, FLuc inh counter inactive and GloSensor cGMP inactive.
Screening Cc1cnc(C(=O)N[C@@H]2CN(Cc3cccnc3)C[C@H]2CN(C)C)cn1 returned NIH3T3 tox inactive, Luciferase inh inactive, hNpr1 antagonist inactive and HEK cytotox inactive.
COc1ccc(CC(=O)N2CCC(Cc3nc(-c4ccc(OC)cc4)no3)CC2)cc1 was read as NIH3T3 tox inconclusive, Luciferase inh inactive, hNpr1 antagonist 2.8µM, HEK cytotox inconclusive, NPR1 antag cnf 3.1µM, NPR2 antag 3.4µM, FLuc inh counter inactive and GloSensor cGMP 3.4µM.
For Cc1ccc(CN2C[C@@H](NC(=O)c3cccnc3)C[C@H]2CO)s1 the results were NIH3T3 tox inactive, Luciferase inh inactive, hNpr1 antagonist inactive and HEK cytotox inconclusive.
CN(C(=O)C1(c2ccc(Cl)cc2)CCOCC1)C1CCc2ccccc21 (stereo not drawn) was read as NIH3T3 tox inconclusive, HEK cytotox inconclusive, NPR1 antag cnf 19µM, NPR2 antag 9.7µM, FLuc inh counter inactive and GloSensor cGMP inactive.
Screening OCC1(CCOc2ccccc2)CCN(c2nnnn2-c2ccccc2)CC1 returned NIH3T3 tox inconclusive, Luciferase inh inactive, hNpr1 antagonist inactive and HEK cytotox inconclusive.
Screening Cn1cc(-c2ccc(O)c(F)c2)c2nc(COc3ccc(Cl)cc3)cn2c1=O returned NIH3T3 tox 31.6µM, Luciferase inh inactive, hNpr1 antagonist 14.1µM, HEK cytotox 31.6µM, NPR1 antag cnf 31.4µM, NPR2 antag 31.4µM, FLuc inh counter inconclusive and GloSensor cGMP 28µM.
`COc1ccc(-c2ccccc2C(=O)N2CCCC(C)C2)nn1` (stereo not drawn) gave NIH3T3 tox inactive and HEK cytotox inactive.
For Oc1cccc(-c2cc(C[C@@H]3CC[C@H](O)[C@@H](CNC4CCC4)O3)no2)c1 the results were NIH3T3 tox inactive, Luciferase inh inactive, hNpr1 antagonist inconclusive, HEK cytotox inactive, NPR1 antag cnf inconclusive, NPR2 antag inactive, FLuc inh counter inactive and GloSensor cGMP inactive.
Screening CC1(CCCCN2CCOCC2)COc2ccc(C(=O)Nc3ccc4[nH]ccc4c3)cc2N1 (stereo not drawn) returned NIH3T3 tox inactive, Luciferase inh inactive, hNpr1 antagonist inconclusive and HEK cytotox inconclusive.
`O=C(c1cc2ccccc2[nH]1)N1CCC2(C1)NC(=O)N(Cc1ccc(F)cc1)C2=O` (stereo not drawn) gave NIH3T3 tox inconclusive, Luciferase inh inactive, hNpr1 antagonist 22µM, HEK cytotox inconclusive, NPR1 antag cnf inconclusive, NPR2 antag inconclusive, FLuc inh counter inactive and GloSensor cGMP 31µM.
CN1CC(=O)N(C2CCCCC2)Cc2c(NC3CCCC3)ncnc21 was read as NIH3T3 tox inconclusive and HEK cytotox inactive.
`COc1ncccc1-c1cc(C(=O)NCCN(C)C)c2c(c1)ncn2C` gave NPR1 antag cnf inactive, NPR2 antag inactive, FLuc inh counter inactive and GloSensor cGMP inactive.
For O=C(Nc1ccc(F)cc1)c1ccc2oc(-c3cccnc3)nc2c1 the results were NIH3T3 tox inactive and HEK cytotox inactive.
Screening COc1cccc(CNc2cc(Cl)nc3ccnn23)c1 returned NIH3T3 tox 28µM, Luciferase inh inactive, hNpr1 antagonist inconclusive, HEK cytotox inconclusive, NPR1 antag cnf 40µM, NPR2 antag 35µM, FLuc inh counter inactive and GloSensor cGMP 35µM.
For CCC(C(=O)N1CCc2cn(CCOC)c3cccc(c23)C1)c1ccccc1 (stereo not drawn) the results were NIH3T3 tox inconclusive, Luciferase inh inactive, hNpr1 antagonist inactive and HEK cytotox inconclusive.
